The source made the active and inactive calls.
What was measured:
[1] = E. coli DRC41 culture turbidity changes, primary screen, E. coli filamentation inducer project, strain DRC41, OD650, 48 h (AID 1152);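 also: E. coli MC1000 strain DRC41 lacking acrAB efflux pump and sulA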; details: E. coli DRC41 (acrAB sulA), higher = more signal, called active from +8 up or from −8 down
[2] = small-molecule binders of probe aLefty1, primary screen, biochemical, small-molecule microarray, 635/667 nm fluorescence (AID 1153); details: higher = more signal;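 also: score merges spot fluorescence with signal-to-noise ratio from the scanned slide images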
[3] = PSAC antagonists in infected red cells, primary screen, cell-based, P. falciparum Indochina, OD700, 1 h (AID 1154); details: P. falciparum Indochina infected RBC osmotic lysis, higher = more signal, called active from +8 up or from −8 down
[4] = PSAC antagonists in infected red cells, primary screen, cell-based, P. falciparum Indochina, OD700, 2 h (AID 1155);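 also: lysis reports solute entry through the parasite surface anion channel PSAC; channel blockers reduce lysis of infected cells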; details: P. falciparum Indochina infected erythrocytes, osmotic lysis OD700; higher = more signal, called active from +8 up or from −8 down
[5] = osmotic lysis modulators in infected erythrocytes, primary screen, PSAC antagonist project, cell-based, P. falciparum Indochina, OD700, 3 h (AID 1156); details: higher = more signal, called active from +8 up or from −8 down
[6] = PSAC antagonists in infected red cells, primary screen, cell-based, P. falciparum Indochina, OD700, 18 h (AID 1157); details: P. falciparum Indochina infected erythrocytes, osmotic lysis OD700, 18 h; higher = more signal, called active from +8 up or from −8 down
[7] = modulators of S6 phosphorylation in cells, primary screen, cell-based, A549, cytoblot, luminescence, serum-stimulated (AID 1158); details: A549 phospho-S6 cytoblot, 5 h, higher = more signal;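 also: serum-stimulated A549 lung adenocarcinoma cells; signal is phosphorylated S6 detected by cytoblot immunostaining with HRP secondary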
[8] = target: NADPH oxidase 2 (Homo sapiens) (UniProt P04839); assay: NOX2-dependent H2O2 signal modulators, primary screen, NOX inhibitor project, cell-based, HEK293-NOX2, PMA-stimulated, Amplex Red fluorescence (AID 1159); details: 45 min, higher = more signal, called active from +8 up or from −8 down; also: test concentration not given here
[9] = target: NADPH oxidase 4 (Homo sapiens) (UniProt Q9NPH5); assay: NOX4-dependent H2O2 signal modulators, primary screen, NOX inhibitor project, cell-based, HEK293-NOX4, tetracycline-induced, Amplex Red fluorescence (AID 1160); details: 45 min, higher = more signal, called active from +8 up or from −8 down
[10] = target: NADPH oxidase 5 (Homo sapiens) (UniProt Q96PH1); assay: NOX5-dependent H2O2 signal modulators, primary screen, NOX inhibitor project, cell-based, HEK293-NOX5, Amplex Red fluorescence (AID 1161); details: HEK293-NOX5, ionomycin, 45 min, higher = more signal
NADPH oxidase 5 (Homo sapiens), sequence (Q96PH1 whole entry, looked up): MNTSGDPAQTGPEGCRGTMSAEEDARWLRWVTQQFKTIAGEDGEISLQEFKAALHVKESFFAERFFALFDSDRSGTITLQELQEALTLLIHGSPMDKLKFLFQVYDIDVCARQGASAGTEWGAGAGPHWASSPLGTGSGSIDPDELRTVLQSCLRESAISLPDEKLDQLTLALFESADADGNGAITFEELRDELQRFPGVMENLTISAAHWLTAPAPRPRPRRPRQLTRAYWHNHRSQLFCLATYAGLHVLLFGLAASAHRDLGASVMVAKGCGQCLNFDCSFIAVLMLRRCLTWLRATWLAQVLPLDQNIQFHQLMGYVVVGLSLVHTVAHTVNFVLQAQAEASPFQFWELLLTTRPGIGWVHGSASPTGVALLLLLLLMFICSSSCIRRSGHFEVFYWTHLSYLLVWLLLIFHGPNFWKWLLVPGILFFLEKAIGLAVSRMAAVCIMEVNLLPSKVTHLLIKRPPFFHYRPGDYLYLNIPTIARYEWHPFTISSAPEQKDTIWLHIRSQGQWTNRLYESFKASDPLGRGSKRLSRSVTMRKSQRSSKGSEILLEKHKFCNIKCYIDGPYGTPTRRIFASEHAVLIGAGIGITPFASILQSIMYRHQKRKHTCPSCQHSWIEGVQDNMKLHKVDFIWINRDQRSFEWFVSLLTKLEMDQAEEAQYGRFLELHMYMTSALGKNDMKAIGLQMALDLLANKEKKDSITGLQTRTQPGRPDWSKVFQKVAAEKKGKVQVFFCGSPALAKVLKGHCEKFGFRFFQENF

NADPH oxidase 2 (Homo sapiens), sequence (P04839 whole entry, looked up): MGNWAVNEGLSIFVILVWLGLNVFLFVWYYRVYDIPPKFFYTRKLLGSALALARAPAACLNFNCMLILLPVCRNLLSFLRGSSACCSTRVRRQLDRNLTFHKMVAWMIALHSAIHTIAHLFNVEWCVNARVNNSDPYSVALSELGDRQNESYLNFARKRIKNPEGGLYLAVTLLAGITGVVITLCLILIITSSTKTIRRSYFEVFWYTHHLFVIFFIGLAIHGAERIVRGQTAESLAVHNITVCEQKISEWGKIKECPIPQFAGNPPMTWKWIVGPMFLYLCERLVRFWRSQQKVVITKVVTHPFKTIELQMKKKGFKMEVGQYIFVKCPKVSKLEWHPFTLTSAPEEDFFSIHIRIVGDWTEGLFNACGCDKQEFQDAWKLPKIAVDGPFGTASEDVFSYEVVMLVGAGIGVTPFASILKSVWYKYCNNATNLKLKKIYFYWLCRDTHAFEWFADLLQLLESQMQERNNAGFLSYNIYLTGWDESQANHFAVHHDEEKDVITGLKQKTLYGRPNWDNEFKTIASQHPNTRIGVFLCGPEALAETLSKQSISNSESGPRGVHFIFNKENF
NADPH oxidase 4 (Homo sapiens), sequence (Q9NPH5 whole entry, looked up): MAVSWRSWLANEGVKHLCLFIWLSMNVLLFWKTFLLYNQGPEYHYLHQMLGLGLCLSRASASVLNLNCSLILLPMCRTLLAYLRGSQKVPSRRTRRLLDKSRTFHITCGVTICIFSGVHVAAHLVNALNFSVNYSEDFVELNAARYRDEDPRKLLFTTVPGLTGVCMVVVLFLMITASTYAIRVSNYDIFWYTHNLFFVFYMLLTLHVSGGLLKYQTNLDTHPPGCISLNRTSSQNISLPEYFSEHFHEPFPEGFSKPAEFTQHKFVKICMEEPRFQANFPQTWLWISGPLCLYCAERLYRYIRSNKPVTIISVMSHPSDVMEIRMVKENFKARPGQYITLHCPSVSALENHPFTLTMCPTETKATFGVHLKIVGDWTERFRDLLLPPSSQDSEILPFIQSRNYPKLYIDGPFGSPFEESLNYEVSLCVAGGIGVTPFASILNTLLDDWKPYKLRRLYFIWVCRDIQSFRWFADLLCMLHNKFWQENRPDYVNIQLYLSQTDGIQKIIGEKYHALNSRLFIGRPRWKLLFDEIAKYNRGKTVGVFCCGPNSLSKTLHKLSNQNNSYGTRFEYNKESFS

In the case of `COCCCNC(=O)[C@@]1(Cc2ccccc2CN=[N+]=[N-])N=C(c2ccc(OCCCO)cc2)O[C@H]1c1ccccc1`, the z-score [1] is reported as -0.314 (inactive), the composite z-score [2] is reported as 0.197 and the z-score [3] is reported as 17.1 (active). The z-score [4] was 2.76 (inactive), the z-score [5] was 0.697 (inactive) and the z-score [6] was 1.16 (inactive). The z-score [7] was 0.146, the z-score [8] was -1.79 (inactive) and the z-score [9] was -0.298 (inactive). For the same compound, the z-score [10] was -1.54.
In the case of `COC(=O)[C@@]1(Cc2ccccc2)[C@H]2c3cc(C(=O)N(C)C)n(Cc4c(CO)[nH]cc(C)c4=O)c3C[C@H]2CN1C(=O)c1ccccc1`, the z-score [1] is reported as -1.16 (inactive), the composite z-score [2] is reported as 0.0004 and the z-score [3] is reported as 0.758 (inactive). For the same compound, the z-score [4] was -0.16 (inactive), the z-score [5] was 0.338 (inactive) and the z-score [6] was 0.248 (inactive). For the same compound, the z-score [7] was -0.482, the z-score [8] was 0.495 (inactive) and the z-score [9] was 0.334 (inactive). The z-score [10] was -1.91.
For `CCOC(=O)C1CCCCN1` (stereo not given), the z-score [1] was -0.641 (inactive), the composite z-score [2] was 1.08 and the z-score [3] was -0.536 (inactive). The z-score [4] was 0.0175 (inactive), the z-score [5] was -0.965 (inactive) and the z-score [6] was 0.0086 (inactive). For the same compound, the z-score [7] was -0.0896, the z-score [8] was 0.0494 (inactive) and the z-score [9] was 0.0488 (inactive). It also gave a z-score [10] of -0.117.
With `COc1cc(CO)cc(I)c1O[C@H]1C=C(C(=O)NCCO)C[C@@H](NCc2ccc(F)cc2)[C@@H]1O` the z-score [1] was 0.548 (inactive), the composite z-score [2] was -0.24 and the z-score [3] was 21.8 (active). The z-score [4] was 5.43 (inactive), the z-score [5] was 4.03 (inactive) and the z-score [6] was 1.36 (inactive). For the same compound, the z-score [7] was 0.325, the z-score [8] was -1.07 (inactive) and the z-score [9] was -1.05 (inactive). It also gave a z-score [10] of -0.994.
In the case of `C[N+](C)(C)CCCCCCNC(=O)[C@H]1C[C@H]2C(=O)N[C@@H](Cc3ccccc3)C(=O)N2[C@H]1c1ccc(O)cc1`, the z-score [1] is reported as 0.796 (inactive), the composite z-score [2] is reported as -0.0475 and the z-score [3] is reported as 6.4 (inactive). The z-score [4] was 1.3 (inactive), the z-score [5] was -0.194 (inactive) and the z-score [6] was 0.374 (inactive). For the same compound, the z-score [7] was -0.0246, the z-score [8] was 0.847 (inactive) and the z-score [9] was 1.13 (inactive). For the same compound, the z-score [10] was -0.0901.
With `[N-]=[N+]=NCc1ccccc1[C@H]1OC(c2ccc(OCCCO)cc2)=N[C@@]1(CCS(=O)(=O)c1ccccc1)C(=O)NCC(O)CO` (stereo not given in full) the z-score [1] was -0.0559 (inactive), the composite z-score [2] was 0.675 and the z-score [3] was 27.1 (active). The z-score [4] was 21.1 (active), the z-score [5] was 2.23 (inactive) and the z-score [6] was 2.78 (inactive). The z-score [7] was 0.123, the z-score [8] was 1.47 (inactive) and the z-score [9] was 1.1 (inactive). For the same compound, the z-score [10] was 1.64.
With `COc1cc2c(cc1OC)CN(C(=O)[C@@H]1[C@H]3C(=O)O[C@H](c4ccccc4)[C@H](c4ccccc4)N3[C@H](c3ccc(OCCO)cc3)[C@@]13C(=O)Nc1ccccc13)CC2` the z-score [1] was 0.547 (inactive), the composite z-score [2] was 0.534 and the z-score [3] was 5.29 (inactive). The z-score [4] was 2.11 (inactive), the z-score [5] was 1.06 (inactive) and the z-score [6] was 0.956 (inactive). The z-score [7] was -0.0621, the z-score [8] was 0.799 (inactive) and the z-score [9] was 0.837 (inactive). For the same compound, the z-score [10] was 1.03.
For `O=C(NCc1ccccc1)[C@@H]1c2ccccc2C(=O)N(Cc2ccccc2C(F)(F)F)[C@H]1c1ccc(CO)cc1`, the z-score [1] was 0.546 (inactive), the composite z-score [2] was -0.0731 and the z-score [3] was 3.68 (inactive). The z-score [4] was 0.75 (inactive), the z-score [5] was 1.53 (inactive) and the z-score [6] was 0.207 (inactive). The z-score [7] was 0.0835, the z-score [8] was -1.13 (inactive) and the z-score [9] was 0.914 (inactive). It also gave a z-score [10] of -0.366.
With `OCCCC1=CC(c2ccc(CN3CCCC3)cc2)N(Cc2sc3ccccc3c2Cl)CC1` (stereo not given) the z-score [1] was -1.6 (inactive), the composite z-score [2] was 0.527 and the z-score [3] was 7.15 (inactive). The z-score [4] was 1.29 (inactive), the z-score [5] was 0.314 (inactive) and the z-score [6] was 1.19 (inactive). The z-score [7] was -0.319, the z-score [8] was -5.42 (inactive) and the z-score [9] was -2.03 (inactive). The z-score [10] was -2.27.
In the case of `CCCCC(O)C1C=CC2C(=O)N(c3ccccc3)C(=O)C2N1Nc1ccc(C(C)C)cc1` (stereo not given), the z-score [1] is reported as -0.759 (inactive), the composite z-score [2] is reported as 0.484 and the z-score [3] is reported as 2.81 (inactive). For the same compound, the z-score [4] was 1.44 (inactive), the z-score [5] was 0.39 (inactive) and the z-score [6] was 1.39 (inactive). For the same compound, the z-score [7] was -0.843, the z-score [8] was -1.5 (inactive) and the z-score [9] was -3.21 (inactive). The z-score [10] was -1.92.
With `CCOC(=O)c1ccc(NC(=O)O[C@H]2[C@H](OC(=O)Nc3ccc4c(c3)OCO4)[C@H](OC(=O)Nc3ccc4c(c3)OCO4)[C@@H](OC)O[C@@H]2CO)cc1` the z-score [1] was -0.351 (inactive), the composite z-score [2] was 0.408 and the z-score [3] was 23.4 (active). The z-score [4] was 6.99 (inactive), the z-score [5] was 0.726 (inactive) and the z-score [6] was 1.55 (inactive). The z-score [7] was -0.535, the z-score [8] was -0.984 (inactive) and the z-score [9] was -0.54 (inactive). For the same compound, the z-score [10] was -1.28.
With `C=CC[C@]1(C(=O)O)COC(c2ccc(OCCCO)cc2)=N1` the z-score [1] was -0.27 (inactive), the composite z-score [2] was 0.0437 and the z-score [3] was 2.23 (inactive). For the same compound, the z-score [4] was -0.0432 (inactive), the z-score [5] was 0.472 (inactive) and the z-score [6] was 0.2 (inactive). For the same compound, the z-score [7] was -0.331, the z-score [8] was 0.388 (inactive) and the z-score [9] was -0.287 (inactive). The z-score [10] was 1.09.
